# Screening data: PubChem BioAssay, National Center for Advancing Translational Sciences (NCATS)
# An excerpt weighted towards active compounds, which were near 3.6% of everything screened.
# NPSR antagonist = neuropeptide S receptor (human) antagonism, cAMP | CHO-NPSR cells, cAMP TR-FRET, antagonist mode | Potency, µM (top dose mostly 38.3 µM), inactives show top-dose activity change, negative = inhibition, most hits filed as inhibitors | hit rate 1% among 220,000 | AID 1461; further: on the % scale 0 is the no-effect control and ±100 the full control effect; nearly all actives have a fitted effect of over 50% in size
# Target sequence (Q6W5P4 whole entry, looked up): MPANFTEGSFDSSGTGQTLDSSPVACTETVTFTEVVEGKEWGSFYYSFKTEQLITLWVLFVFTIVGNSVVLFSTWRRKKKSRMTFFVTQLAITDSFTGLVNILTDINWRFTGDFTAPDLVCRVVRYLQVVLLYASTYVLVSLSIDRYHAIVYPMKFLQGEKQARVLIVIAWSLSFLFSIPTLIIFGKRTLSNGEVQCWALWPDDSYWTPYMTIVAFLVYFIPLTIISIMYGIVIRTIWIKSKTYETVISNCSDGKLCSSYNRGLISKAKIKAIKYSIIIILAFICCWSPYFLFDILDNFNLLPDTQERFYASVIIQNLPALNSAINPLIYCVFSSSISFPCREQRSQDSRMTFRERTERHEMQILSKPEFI
# Epigenetic derep = regulators of epigenetic silencing causing reporter derepression in mouse cells | AID 1865 | hit rate 0.2% among 280,000 | Potency, µM (titrated, usually from 53.9 µM), for the others: at the top dose GFP activation, actives largely listed as activators | murine LDR cells, GFP reporter derepression, 30 h; further: % of control where 0% means no effect; nearly all actives have a fitted effect of over 60% in size
#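 GFP-positive cell count by laser-scanning cytometry (objects 20–120 um) after 30 h, 37 C compound exposure of murine LDR cells; reporter is CMV-GFP integrated at a silenced locus, inducible by HDAC or DNMT inhibitors.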
# GCN5L2 inh = GCN5L2 (KAT2A) acetyltransferase inhibition; Q92830; GCN5L2 HAT assay, ThioGlo1 CoA-SH fluorescence; Potency, µM (doses to about 58.9 µM), without a hit: at the highest dose activity change, negative = inhibition, usual class: inhibitors; hit rate 0.21% among 390,000; further: on the % scale 0 is the no-effect control and ±100 the full control effect
#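 qHTS, 1536-well. 20nM enzyme, pH 7.5 HEPES/EDTA/Tween-20 buffer; 15 min compound preinc., RT. Start: 75uM H3(1-25), 70uM AcCoA, 50uM ThioGlo1. Read Ex340/Em540 at t=0 (autofluorescence flag) and t=20 min.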
# IMPase Li inh = cell-permeable IMPase inhibitors with lithium potentiation; CHO-M1 cells, IP1 TR-FRET (IP-One), carbachol + lithium; hit rate 0.35% among 210,000; Potency, µM (doses to about 59.4 µM), for the others: at the top dose activity, negative = IMPase inhibition, most hits filed as inhibitors; AID 1457;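 further: IP1 builds up when IMPase is blocked and the TR-FRET signal falls; plate controls were basal vehicle for no effect and high inhibitor control for full effect; nearly all actives have a fitted effect of over 50% in size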
#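 Lithium-sensitised IP1 accumulation assay; M1-expressing CHO cells treated 30 min at 37C with compound. Competitive antibody detection by time-resolved FRET followed a 10 min room-temperature lysis step.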
# Sfp PPTase inh = Sfp phosphopantetheinyl transferase inhibition | Q9F4F7 | Biochemical Sfp PPTase activity, qHTS | Potency, µM, for the others: largest response in the series, negative = inhibition, usual class: inhibitors | hit rate 3.5% among 310,000;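 further: the enzyme is Sfp with the accession as filed and its product quenches rhodamine fluorescence; 0% = enzyme reaction without inhibitor and -100% = no enzyme wells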
#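 After 15 min at room temperature with compound, 15 nM Sfp received 5 uM rhodamine-CoA plus 12.5 uM BHQ-2-ybbR (50 mM Hepes pH 7.6, 10 mM MgCl2). Rate came from the fluorescence difference over 30 min, ex 525/em 598 nm.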
# JMJD2E inh = JMJD2E (human) inhibition; B2RXH2; JMJD2E catalytic domain, FDH-coupled NADH fluorescence (FDH is formaldehyde dehydrogenase); Potency, µM (top dose mostly 57.1 µM), inactives show at the top dose activity change, negative = inhibition, usual class: inhibitors; hit rate 1.6% among 230,000; AID 2147; active means well fitted inhibition curve with a large enough effect, not every such curve was filed as active; inconclusive means small, poorly fitted or top-dose-only effect, or another doubt; inactive means no such curve, though single readings can be large or run the other way;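 further: 0% = wells with enzyme and -100% = buffer wells without enzyme; nearly all actives have a fitted effect of over 50% in size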
# Target sequence (B2RXH2 1-337 limits assumed): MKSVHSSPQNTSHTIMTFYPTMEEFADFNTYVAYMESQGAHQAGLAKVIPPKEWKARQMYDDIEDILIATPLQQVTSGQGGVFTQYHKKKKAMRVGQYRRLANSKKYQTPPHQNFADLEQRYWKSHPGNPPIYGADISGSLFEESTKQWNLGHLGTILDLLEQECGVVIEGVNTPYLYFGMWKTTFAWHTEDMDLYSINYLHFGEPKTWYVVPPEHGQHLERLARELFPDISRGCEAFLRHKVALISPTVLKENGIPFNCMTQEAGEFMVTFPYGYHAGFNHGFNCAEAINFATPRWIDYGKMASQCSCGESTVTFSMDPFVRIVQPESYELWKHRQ
# * marks the source's active call; other numbers are inactive results; ? = inconclusive; / = not tested or not shown; ! = a repeat was not active; [ ] = dose if it differs, or a comment. Unless noted, the call rests on the fitted dose curve; in most records, active means well fitted curve in the direction sought with a large enough effect; inconclusive means small, poorly fitted or top-dose-only effect, or another doubt; inactive means no such curve, though single readings can be large; an effect the other way counts as inactive or inconclusive. Potency means the concentration at half of the fitted maximal effect.
SMILES,NPSR antagonist,Epigenetic derep,GCN5L2 inh,IMPase Li inh,Sfp PPTase inh,JMJD2E inh
COCCn1c(CCC(=O)O)ccc1-c1cccs1,-2.9%,-0.4%,-10.1%,4.3%,-10.0%,?
Cc1cc(N/N=C(/CCC(=O)O)C(=O)O)nc2ccccc12,20.1%,0.0%,-4.2%,-9.4%,50.1µM*,?
Oc1ccc(C2Oc3cc(O)cc(O)c3CC2O)cc1 (centres undefined),/,0.0%,0.0%,12.9%,1.6%,-8.9%
CS(=O)(=O)Nc1c(O)ccc2c1CCCC2C1=NCCN1 (centres undefined),/,1.1%,15.9%,-2.7%,4.7%,/
CCc1ccccc1NC(=O)CCC(=O)c1cccs1,/,/,-22.7%,/,2.5%,/
Cn1c(=O)c([N+](=O)[O-])c(-n2ccnc2)c2ccccc21,-22.5%,?,-2.8%,3.7%,56.2µM*,-28.8%
O=C1CCCC2=C1C(c1cccs1)Nc1ccc3ncccc3c12 (centres undefined),-11.7%[46.1 µM],3.9%,-13.7%,-11.0%[38.3 µM],-15.2%,?
CCn1c(SCC(=O)c2ccc(CNC(C)=O)o2)nnc1-c1cccs1,-10.5%[46.1 µM],0.0%,-15.2%,16.7%[38.3 µM],50.1µM*,3.3%
Cc1cccc(OCC(=O)NCC2(N3CCN(C)CC3)CCCCC2)c1,/,2.4%,-7.0%,/,/,/
CC(=O)c1cc(NC(=O)c2ccc(Cl)cc2)c(=O)oc1/C=C/N(C)C,-13.4%[46.1 µM],14.7%,-1.2%,4.4%,56.2µM*,?
CCOc1ccc(-n2c(=S)sc3c(=O)[nH]c(SCC(=O)NCc4ccco4)nc32)cc1,-7.6%[46.1 µM],3.1%,-13.9%,/,56.2µM*,-0.4%
CCN(CC)C(=O)N1CCN(C(=O)N(CC)CC)CC1,-18.5%,2.5%,17.3%,-0.8%,16.2%,9.3%
CC(C)N(C(=O)CSc1cn(CC(=O)N2CCCCCC2)c2ccccc12)C(C)C,/,-1.2%,-12.1%,/,/,/
CC(C1CCCC(=O)C1)[N+](=O)[O-] (centres undefined),/,-1.1%,/,1.6%,20.2%,9.9%
Cc1cc(Cc2cc(Cc3cc(C)cc(C(C)(C)C)c3O)c(C)cc2C)c(O)c(C(C)(C)C)c1,/,/,/,3.2%,/,/
COc1ccc(-c2c[n+]3c4n2CCCCC4=C(c2ccc(Br)cc2)C3)cc1,?,5.7%,?,4.1%[38.3 µM],44.7µM*,?
Cc1csc2ncnc(NNC(=O)c3ccc(Cl)cc3)c12,27.0%,35.5µM*,-5.8%,/,?,8.5%
CCCC1CC(C)(C(=O)CSc2n[nH]c(-c3ccccc3)n2)OC1=O (centres undefined),-1.4%[46.1 µM],-0.8%,-10.1%,21.5%[38.3 µM],79.4µM*,-13.1%
COc1ccc(NC(=O)CC(c2ccccc2)c2ccco2)cc1 (centres undefined),-38.5%,-1.4%,-7.8%,7.2%,44.7µM*,7.9%
O=C(O)CNC(=O)CC1S/C(=N/N=C2/NC(=O)CS2)NC1=O (centres undefined),11.0%,-1.2%,-4.4%,2.9%,31.6µM*,34.2%
COc1cccc2c(=O)c3cccc(N)c3[nH]c12,-25.4%,-2.6%,-20.8%,16.4%,22.4µM*,?
Cc1[nH]c2ccccc2c1C1=NNC(=Nc2ccc(F)cc2)SC1,-16.9%[46.1 µM],0.0%,-7.2%,11.4%,22.4µM*,-6.2%
Cc1cc(C)c2oc(C(=O)Nc3nc4ccc(Cl)cc4s3)cc(=O)c2c1,/,-1.0%,-2.6%,/,/,/
COc1ccc(Cl)cc1NC(=O)CN(c1cc(C)cc(C)c1)S(=O)(=O)c1c(C)n[nH]c1C,/,-2.5%,-10.0%,/,/,/
CC(C(=O)NCc1ccccc1)n1ccc2cc(S(=O)(=O)N3CCCC3)ccc21 (centres undefined),/,4.2%,-9.9%,/,/,/
SMILES,NPSR antagonist,Epigenetic derep,GCN5L2 inh,IMPase Li inh,Sfp PPTase inh,JMJD2E inh
c1ccc(Nc2ncnc3ccc(-c4cccnc4)cc23)cc1,/,-0.9%,-11.3%,9.9%,10.4%,-14.4%
COc1ccc(-c2[nH]n(-c3ccc([N+](=O)[O-])cc3)c(=O)c2C=NCc2ccccc2)cc1,-14.3%,12.6µM*,-7.5%,1.0%,-15.4%,6.3%
CCOC(=O)Cn1c(=O)n(Cc2ccco2)c(=O)c2ccc(C(=O)NCCc3ccccc3)cc21,?,0.0%,-8.9%,15.4%[38.3 µM],56.2µM*,?
CN(C)c1ncc2nc(CCc3ccccc3)c(=O)n(Cc3cccs3)c2n1,/,/,-19.4%,9.2%,?,/
COc1ccc(-c2nn(-c3ccc(F)cc3F)c3c2cnc2ccc(F)cc23)cc1,/,4.9%,16.9%,/,/,/
N/C(=N\O)c1cn([C@@H]2O[C@@H](CO)[C@H](O)[C@@H]2O)c2ncnc(NO)c12,/,/,/,7.5%,/,/
Cc1cc(NC(=O)CCN2C(=O)/C(=C\c3ccccc3Cl)SC2=S)no1,-3.9%,5.2%,-6.0%,1.9%,50.1µM*,9.3%
CN(C)C1CCc2[nH]c3ccc(NC(=O)c4ccc(F)cc4)cc3c2C1 (centres undefined),/,/,-4.2%,/,3.9%,/
CC1CCCC/C1=N\NC(=S)Nc1cccnc1 (centres undefined),-1.4%,-0.1%,-4.4%,-7.2%,20µM*,?
O=C(Nc1ccc(O)c2c(=O)cc(-c3ccccc3Cl)oc12)c1cc(Cl)cc(Cl)c1,/,/,/,/,56.2µM*,/
COc1cccc(C(=O)NC(=S)Nc2ccccc2N2CCCCC2)c1,/,/,-2.1%,/,12.0%,/
COc1ccc(-c2cnc3n2CCCCC3)cc1,17.5%,0.0%,3.3%,/,20.1%,1.6%
COc1ccc(/C=N/Nc2cc(C)nc3c(C)cccc23)cc1,/,/,-7.2%,/,?,/
COc1ccc(N2C(=O)CC(Sc3nc(C)cc(C)c3C#N)C2=O)cc1 (centres undefined),-0.6%[46.1 µM],-2.0%,-0.7%,1.1%,-7.0%,?
CC(C)C1=CC2=CC[C@@H]3[C@](C)(CCC[C@@]3(C)C(=O)O)[C@H]2CC1,/,/,12.9%,/,-4.1%,/
O=C(Oc1oc(-c2ccco2)nc1C=Nc1ccccc1)c1ccoc1,-25.8%[46.1 µM],-0.4%,-2.6%,4.0%[38.3 µM],20µM*,2.9%
CCOC(=O)c1cnc2c(cnn2CC)c1NN=C(C)C,-10.0%[46.1 µM],9.6%,-10.8%,23.5%,44.7µM*!,?
C/C1=C\[C@@H](O)C(C(C)C)C(OC(=O)c2ccc(O)cc2)C/C(C)=C/CC1 (some centres undefined),/,/,-5.9%,/,8.0%,/
Cc1c(-c2ccccc2)sc(N)c1C(=O)N1CCOCC1,10.5%[7.67 µM],3.7%,-1.1%,-6.9%[38.3 µM],44.7µM*,?
Cn1c(SCC(=O)c2ccccc2)nnc1C1CC1,-8.3%[46.1 µM],-0.2%,-2.3%,-7.3%[38.3 µM],56.2µM*,-10.6%
